This is an account of results in PubChem BioAssay (NCATS).

For assay [1], the system named is Zika virus NS2B-NS3 protease (unlinked complex). Nature of the assay: Primary screen GU Rhodamine qHTS for Zika virus inhibitors: Unlinked NS2B-NS3 protease assay (AID 1347159). Also: nearly all actives have a fitted effect of over 60% in size. Also: potency is read from the fitted curve at half-maximal effect. As to activity change, negative = inhibition: % is scaled to controls: 0 for no effect and ±100 for the full control effect. The procedure, abridged: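 Buffer 10 mM Tris-HCl pH 8.0, 0.01% Tween 20. Unlinked protease 25 nM; compound preincubation 15 min, RT, protected from light. Substrate Rhod110, 1.5 microM; ~15% conversion in 15 min.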
For orientation: qHTS replaces the single test concentration by a dilution series.

Assay [2] deals with Cytochrome P450 2D6 (Homo sapiens) (UniProt P10635). As to the kind of experiment: Cytochrome P450 family 2 subfamily D member 6 (CYP2D6) small molecule antagonists: luciferase biochemical (cell-free) qHTS assay (AID 1645840; active = well fitted curve in the direction sought with a large enough effect in the repeat runs; an effect the other way counts as inactive or inconclusive; also: potency is read from the fitted curve at half-maximal effect; nearly all actives have a fitted effect of over 55% in size). The procedure, abridged: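 P450-Glo CYP2D6 system: proluciferin substrate converted by enzyme to luciferin, read by luminescence proportional to activity. Enzyme-substrate mix with compound 10 min at room temperature, then NADPH regeneration 1 h before detection reagent.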

In assay [3] the target is Cytochrome P450 2C9 (Homo sapiens) (UniProt P11712). Nature of the assay: Cytochrome P450 family 2 subfamily C member 9 (CYP2C9) small molecule antagonists: luciferase biochemical (cell-free) qHTS assay (AID 1645842; active = well fitted curve in the direction sought with a large enough effect in the repeat runs; an effect the other way counts as inactive or inconclusive; also: nearly all actives have a fitted effect of over 55% in size; also: potency is read from the fitted curve at half-maximal effect; as to activity change, negative = inhibition: % is scaled to controls: 0 for no effect and ±100 for the full control effect). The procedure, abridged:
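P450-Glo CYP2C9 system: proluciferin substrate with enzyme in mix containing 0.4% BSA, 10 min at room temperature, then NADPH regeneration solution added and incubated 1 h at 37C. Detection reagent stopped reaction; luminescence read after 20 min as RLU.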

A further assay relates to PA-1. Nature of the assay: Primary qHTS to identify gynecologic anti-cancer compounds using libraries of approved drugs and bioactive compounds (AID 1345084). Also: nearly all actives have a fitted effect of over 55% in size. Also: potency is read from the fitted curve at half-maximal effect. The settings on record: Gynecologic cancer cell panel viability, ATPlite luminescence, 48 h; series mostly up to 57.5 µM. The procedure, abridged:
(§1)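 Cell viability after 48 h drug treatment, ATPlite luminescence readout; five doses.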

The next assay deals with SKOV3. The description is as above. The settings on record: Gynecologic cancer cell panel viability, ATPlite luminescence, 48 h; series mostly up to 57.5 µM. The procedure, abridged: as §1
Assay [4] in a line: P-glycoprotein substrates identified in KB-8-5-11 adenocarcinoma cell line, qHTS therapeutic library screen (AID 1346987). Also: potency is read from the fitted curve at half-maximal effect; nearly all actives have a fitted effect of over 65% in size. The procedure, abridged:
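Luminescence from CellTiter-Glo, read 5 min after addition, quantified survival of KB-8-5-11 (P-gp-overexpressing) cells exposed to compounds for 72 h. AC50 was derived from concentration-response curves.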

Assay [5] addresses Catechol O-methyltransferase (Homo sapiens) (UniProt P21964). Nature of the assay: Confirmatory Screen for Target Class Profiling of Small Molecule Inhibitors of Methyltransferases (AID 1745852; calls by dose curve; also: potency is read from the fitted curve at half-maximal effect). The settings on record: MTase-Glo luminescence, SAH detection, recombinant enzyme; measured here: COMT max response; stronger effect = lower value.
In assay [6] the target is Guanidinoacetate N-methyltransferase (Homo sapiens) (UniProt Q14353). The description is as above. The settings on record: activity change, negative = inhibition: at 57.3 µM (top of the series) unless noted.
For assay [7], the target named is Nicotinamide N-methyltransferase (Homo sapiens) (UniProt P40261). The assay is described as above. The settings on record: MTase-Glo luminescence, SAH detection, recombinant enzyme; measured here: NNMT max response; stronger effect = lower value.
In assay [8] the target is Phenylethanolamine N-methyltransferase (Homo sapiens) (UniProt P11086). Described as above. The settings on record: MTase-Glo luminescence, SAH detection, recombinant enzyme; measured here: PNMT max response; stronger effect = lower value.
Assay [9] can be described thus: qHTS to identify inhibitors of the type 1 interferon - major histocompatibility complex class I in skeletal muscle: primary screen against the NCATS Mechanism Interrogation Plate v5.0 (MIPE) Libary (AID 1347411). Also: potency is read from the fitted curve at half-maximal effect; nearly all actives have a fitted effect of over 65% in size. The procedure, abridged:
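Seed engineered human myoblasts (HLA-B HiBit) in medium without dexamethasone containing 4 ng/ml IFN-beta; after 1 hr add compound titrations (top 46 uM final). Incubate 24 hrs at 37 C, lyse 10 min with HiBiT reagent, read luminescence.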

A short description of assay [10]: qHTS drug screen for cell cycle checkpoint inhibitors in PARPi-resistant BRCA-mutant ovarian cancer cell lines. (AID 1963452; calls by dose curve). The settings on record: PEO1/OlaR viability, CellTiter-Glo luminescence, 96 h, stronger effect = lower value. The procedure, abridged:
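PEO1, PEO4 and PEO1/OlaR ovarian cancer cells, 600 per well, exposed 96 h at 37C to a dilution series. Viability read by CellTiter-Glo luminescence, normalized to DMSO and empty wells; activity summarized as Z-AUC.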

Assay [11] can be described thus: qHTS assay to identify inhibitors of the type 1 interferon - major histocompatibility complex class I in skeletal muscle: Counter screen cell viability and HiBit confirmation (AID 1347412). Also: potency is read from the fitted curve at half-maximal effect; nearly all actives have a fitted effect of over 60% in size. The settings on record: iHSKM muscle cells + IFN-b, HiBiT or CellTiter-Glo, 24 h. The procedure, abridged:
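Duplicate plates, pinned identically: one read for HiBiT-tagged endogenous HLA-B luminescence, the other for ATP-content viability via CellTiter Glo. Cells were genome-engineered human myoblasts given 4 ng/ml IFN-b; compounds 12-pt, 1:3 from 46 uM final; 24 hr exposure.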

Assay [12] in a line: HepG2 cells viability qHTS for Zika virus inhibitors (AID 1347168). Also: % is scaled to controls: 0 for no effect and ±100 for the full control effect. The procedure, abridged:
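Luminescent ATP readout (CellTiter Glo) after 30 min at 37 degrees C gives viability; cells in DMEM + 4% FBS were treated 24 to 48 hours with compound, following overnight attachment.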

A short description of assay [13]: Drug repurposing screens with cells derived from glioblastoma tumor samples (AID 1345199). Also: nearly all actives have a fitted effect of over 40% in size. Also: potency is read from the fitted curve at half-maximal effect. As to activity, negative = cell killing: % is scaled to controls: 0 for no effect and ±100 for the full control effect. The settings on record: GBM patient neurospheres viability, ATP luminescence, 48 h. The procedure, abridged: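 Primary testing used CD133+ neurospheres from four GBM patients, seven concentrations, 48 h exposure and ATP-based viability; confirmation added three slower-growing patient lines.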

Results filed as inconclusive are left out. Calls of active or inactive are those of the source. Unless noted, calls follow the shape of the dose curve; as a rule, active = well fitted curve in the direction sought with a large enough effect; inconclusive = small, poorly fitted or top-dose-only effect, or another doubt; inactive = no such curve, though single readings can be large; an effect the other way counts as inactive or inconclusive.

Cytochrome P450 2D6 (Homo sapiens), sequence (P10635 whole entry, looked up): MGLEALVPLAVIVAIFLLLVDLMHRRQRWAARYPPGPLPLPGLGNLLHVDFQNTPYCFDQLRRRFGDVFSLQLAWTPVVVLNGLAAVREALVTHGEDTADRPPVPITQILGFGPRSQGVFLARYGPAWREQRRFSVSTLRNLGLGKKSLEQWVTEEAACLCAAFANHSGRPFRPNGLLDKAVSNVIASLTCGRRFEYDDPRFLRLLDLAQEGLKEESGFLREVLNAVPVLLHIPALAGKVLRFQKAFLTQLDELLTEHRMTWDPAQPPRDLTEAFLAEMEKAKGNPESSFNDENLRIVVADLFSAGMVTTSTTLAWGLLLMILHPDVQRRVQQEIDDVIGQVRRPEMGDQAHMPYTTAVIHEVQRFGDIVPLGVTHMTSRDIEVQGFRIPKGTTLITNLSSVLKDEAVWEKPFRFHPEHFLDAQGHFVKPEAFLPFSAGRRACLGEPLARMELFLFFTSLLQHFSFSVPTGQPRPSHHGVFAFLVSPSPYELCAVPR
Cytochrome P450 2C9 (Homo sapiens), sequence (P11712 whole entry, looked up): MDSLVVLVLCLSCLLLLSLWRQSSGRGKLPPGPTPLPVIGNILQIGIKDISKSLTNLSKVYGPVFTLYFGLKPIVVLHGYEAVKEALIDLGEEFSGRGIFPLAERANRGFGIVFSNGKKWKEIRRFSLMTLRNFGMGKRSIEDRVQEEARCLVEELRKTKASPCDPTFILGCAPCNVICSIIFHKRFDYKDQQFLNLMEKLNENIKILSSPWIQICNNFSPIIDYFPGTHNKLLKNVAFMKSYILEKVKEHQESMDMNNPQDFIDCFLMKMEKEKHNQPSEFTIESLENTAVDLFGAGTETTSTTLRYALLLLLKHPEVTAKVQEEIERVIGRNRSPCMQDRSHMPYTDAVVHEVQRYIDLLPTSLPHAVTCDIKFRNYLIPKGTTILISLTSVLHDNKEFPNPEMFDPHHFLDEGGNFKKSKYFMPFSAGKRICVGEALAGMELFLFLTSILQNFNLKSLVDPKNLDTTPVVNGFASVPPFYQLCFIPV
Nicotinamide N-methyltransferase (Homo sapiens), sequence (P40261 whole entry, looked up): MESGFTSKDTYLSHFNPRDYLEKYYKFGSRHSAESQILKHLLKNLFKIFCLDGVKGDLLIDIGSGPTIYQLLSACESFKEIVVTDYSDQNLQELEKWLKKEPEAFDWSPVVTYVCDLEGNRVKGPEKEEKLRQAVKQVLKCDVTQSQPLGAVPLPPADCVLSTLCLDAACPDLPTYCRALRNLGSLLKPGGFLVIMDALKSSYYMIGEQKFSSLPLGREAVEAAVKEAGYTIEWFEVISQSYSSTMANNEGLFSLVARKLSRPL
Catechol O-methyltransferase (Homo sapiens), sequence (P21964 whole entry, looked up): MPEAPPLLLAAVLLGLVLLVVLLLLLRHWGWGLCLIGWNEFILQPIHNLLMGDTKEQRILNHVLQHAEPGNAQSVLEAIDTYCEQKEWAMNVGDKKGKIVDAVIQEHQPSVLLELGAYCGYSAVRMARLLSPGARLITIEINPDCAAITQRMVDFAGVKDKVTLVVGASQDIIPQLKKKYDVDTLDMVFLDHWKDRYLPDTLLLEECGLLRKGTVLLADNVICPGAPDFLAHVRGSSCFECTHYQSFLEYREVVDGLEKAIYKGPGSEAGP
Phenylethanolamine N-methyltransferase (Homo sapiens), sequence (P11086 whole entry, looked up): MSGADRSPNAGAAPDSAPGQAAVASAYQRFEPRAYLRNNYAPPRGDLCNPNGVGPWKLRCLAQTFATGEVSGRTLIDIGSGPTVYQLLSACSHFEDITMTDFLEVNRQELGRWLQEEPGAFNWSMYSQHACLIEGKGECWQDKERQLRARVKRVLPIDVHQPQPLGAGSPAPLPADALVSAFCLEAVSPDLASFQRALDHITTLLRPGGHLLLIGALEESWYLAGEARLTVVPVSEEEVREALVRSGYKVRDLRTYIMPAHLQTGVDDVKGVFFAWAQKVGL

Take `CNc1nc(-c2ccc3c(N)n[nH]c3c2)cc(N2CC(C(=O)NC3CCCCC3)CCC2C)n1` (configuration not stated): the Potency entry in assay [1] is “inactive”. Further, the results for the Potency in assay [2] and in assay [3] were 23.9 µM (active) and 2.13 µM (active), respectively.

In the case of `CC(C)c1ccc(NC(=O)C(c2ccccc2)N(C)C(=O)Cc2c[nH]c3ccccc23)cc1` (configuration not stated), the Potency in assay [2] is 10.7 µM (active); in assay [3], 2.39 µM (active). The Potency entry in the assay on PA-1 and in the assay on SKOV3 was “inactive” each time.

Consider `COc1ccc(-c2c(C)c(C(=O)NN3CCCCC3)nn2-c2ccc(Cl)cc2Cl)cc1`, for which the Potency entry in the assay with PA-1 and in the assay with SKOV3 was “inactive” in each case.

Turning to `Cc1c(C(=O)NCCCO)cnn1-c1nc(-c2cccc(C(F)(F)F)c2)cs1`, the Potency result (in [1]; in the assay on PA-1) was “inactive” throughout. The Potency in assay [3] is 2.39 µM (active).

Consider `CCN(CC)c1ccc(C(=C2C=CC(=[N+](CC)CC)C=C2)c2cc(S(=O)(=O)O)ccc2S(=O)(=O)[O-])cc1`, for which the Potency in [2] was 15.5 µM (active); in assay [3], 13.8 µM (active); in the assay on PA-1, 3.55 µM (active).

On to `COc1cc(-c2cc(-c3cccc(O)c3)cnc2N)cc(OC)c1OC`, for which the Potency result (in [1]; in the assay with PA-1) was “inactive” throughout. Moreover, in assay [3], the Potency is 0.849 µM (active).

In the case of `COc1ccc2c(c1)CN(C(=O)CCN1CCC(Cc3ccccc3)CC1)CCS2`, the Potency was 6.32 µM (active) in [4] and 0.536 µM (active) in [2]. The Potency result (in [1]; in the assay with PA-1) was “inactive” each time.

For `CC1=CC(=O)[C@@]2(C(C)C)C[C@@H]12`, the Potency in [1] was 2.51 µM (active); in assay [6], 48.2 µM (active). Besides, the activity is -4.64% in assay [5], -30.7% in assay [7] and -13.4% in assay [8]. Moreover, in the assay on SKOV3, the Potency result is “inactive”.

As for `CNc1cc(OC)c(C(=O)N[C@@H]2CCN(Cc3ccccc3)[C@@H]2C)cc1Cl`, the Potency in assay [2] is 0.107 µM (active); in assay [3], 8.49 µM (active). The Potency entry in the assay on PA-1 and in the assay with SKOV3 was “inactive” each time.

For `C=C1C(=O)O[C@@H]2C[C@@]3(C)CCC[C@H](C)C3=C[C@H]12`, the Potency in [4] is 14.6 µM (active). Moreover, the Potency entry (in assay [1]; with PA-1) was “inactive” throughout.

On to `Cn1cnc(-c2nccc3c(=O)[nH]c(OCCCC(F)(F)F)nc23)c1`, for which the Potency with SKOV3 was 6.31 µM (active).

Regarding `CCOC(=O)CCC(=O)O[C@H]1[C@H](O[C@@H]2[C@@H](C)[C@H](O[C@H]3C[C@@](C)(OC)[C@@H](O)[C@H](C)O3)[C@@H](C)C(=O)O[C@H](CC)[C@@](C)(O)[C@H](O)[C@@H](C)C(=O)[C@H](C)CC2(C)O)O[C@H](C)C[C@@H]1N(C)C` (some centres not stated), the Potency entry (in assay [1]; in the assay on PA-1; with SKOV3) was “inactive” each time.

As to `COc1cc2nc(-c3cc(F)ccc3O)nc(N[C@@H]3CNC[C@H]3C(C)(C)O)c2cc1OC`, the Potency entry (in assay [1]; in assay [3]; in the assay with PA-1; in the assay with SKOV3) was “inactive” throughout. Moreover, the Potency in assay [9] is 3.7 µM (active); in assay [2], 19 µM (active); in assay [11] (HiBiT) it was 8.83 µM (active); in assay [11] (Viability), 31.3 µM (active). Besides, the Z-AUC in assay [10] is -0.315 (inactive); in assay [10] (measured here: PEO1 parental Z-AUC), -0.378; in [10] (measured here: PEO4 Z-AUC), -0.09.

In the case of `CC[C@H](C)[C@H]1O[C@]2(CC[C@@H]1C)C[C@@H]1C[C@@H](C/C=C(\C)[C@@H](O[C@H]3C[C@H](OC)[C@@H](O[C@H]4C[C@H](OC)[C@@H](O)[C@H](C)O4)[C@H](C)O3)[C@@H](C)/C=C/C=C3\CO[C@@H]4[C@H](O)C(C)=C[C@@H](C(=O)O1)[C@]34O)O2`, the Potency entry (in assay [12]; in the assay with PA-1; in the assay with SKOV3) was “inactive” throughout. The activity, negative = cell killing in assay [13] (at 46.1 µM (top of the series), tumour line C) is -34.4% (inactive). The Potency in [13] (tumour line A) is 1.12 µM (active); in [13] (tumour line B), 3.98 µM (active); in [13] (tumour line D), 2.82 µM (active).
